Measured values from the supplement of paper PMC9694430.

Columns and labels:
Assay in all cases: thermal shift delta Tm vs DMSO control; higher = stronger stabilization (binding)
Details in all cases: 12.5 µM; protein concentration 2 µM
LOC_OS01G57100-cb003 = tested on: LOC_OS01G57100-cb003
Outline: (§1)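 Rice kinase domain constructs, made in E. coli and purified, were placed in 96-well plates at 2 μM in 19.5 μl of 100 mM potassium phosphate pH 7.5, 150 mM NaCl, 10% glycerol and 5 × SYPRO Orange, with compound in DMSO. A temperature ramp from 25°C to 95°C at 0.05°C/s was used for differential scanning fluorimetry. The melting temperature shift is a triplicate mean compared with DMSO-only protein, derived from Boltzmann fits.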

LOC_OS01G60330-cb001 = tested on: LOC_OS01G60330-cb001
Outline: as §1

LOC_OS01G60700-cb002 = tested on: LOC_OS01G60700-cb002
Outline: as §1

LOC_OS01G63280-cb003 = tested on: LOC_OS01G63280-cb003
Outline: as §1

LOC_OS01G67340-cb003 = tested on: LOC_OS01G67340-cb003
Outline: as §1

LOC_OS01G70970-cb002 = tested on: LOC_OS01G70970-cb002
Outline: as §1

LOC_OS02G07810-cb001 = tested on: LOC_OS02G07810-cb001
Outline: as §1

LOC_OS02G08530-cb003 = tested on: LOC_OS02G08530-cb003
Outline: as §1

LOC_OS02G14120-cb001 = tested on: LOC_OS02G14120-cb001
Outline: as §1

LOC_OS02G17970-cb001 = tested on: LOC_OS02G17970-cb001
Outline: as §1

LOC_OS02G45750-cb003 = tested on: LOC_OS02G45750-cb003
Outline: as §1

LOC_OS02G54510-cb004 = tested on: LOC_OS02G54510-cb004
Outline: as §1

LOC_OS03G04050-cb001 = tested on: LOC_OS03G04050-cb001
Outline: as §1

LOC_OS03G12390-cb001 = tested on: LOC_OS03G12390-cb001
Outline: as §1

LOC_OS03G27990-cb004 = tested on: LOC_OS03G27990-cb004
Outline: as §1

LOC_OS03G50450-cb001 = tested on: LOC_OS03G50450-cb001
Outline: as §1

LOC_OS03G50810-cb003 = tested on: LOC_OS03G50810-cb003
Outline: as §1

LOC_OS04G35114-cb001 = tested on: LOC_OS04G35114-cb001
Outline: as §1

LOC_OS04G38480-cb003 = tested on: T1, LOC_OS04G38480-cb003
T1 sequence (whole entry): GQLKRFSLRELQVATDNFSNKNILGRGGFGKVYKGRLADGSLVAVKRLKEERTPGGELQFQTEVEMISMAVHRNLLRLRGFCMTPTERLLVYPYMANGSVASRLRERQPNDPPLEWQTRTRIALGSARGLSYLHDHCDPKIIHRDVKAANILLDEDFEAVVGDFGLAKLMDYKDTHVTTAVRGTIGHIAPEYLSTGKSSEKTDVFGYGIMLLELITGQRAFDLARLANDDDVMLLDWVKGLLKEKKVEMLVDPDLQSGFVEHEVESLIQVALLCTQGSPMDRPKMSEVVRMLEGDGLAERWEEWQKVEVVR
Outline: as §1

LOC_OS04G41100-cb001 = tested on: T2, LOC_OS04G41100-cb001
T2 sequence (whole entry): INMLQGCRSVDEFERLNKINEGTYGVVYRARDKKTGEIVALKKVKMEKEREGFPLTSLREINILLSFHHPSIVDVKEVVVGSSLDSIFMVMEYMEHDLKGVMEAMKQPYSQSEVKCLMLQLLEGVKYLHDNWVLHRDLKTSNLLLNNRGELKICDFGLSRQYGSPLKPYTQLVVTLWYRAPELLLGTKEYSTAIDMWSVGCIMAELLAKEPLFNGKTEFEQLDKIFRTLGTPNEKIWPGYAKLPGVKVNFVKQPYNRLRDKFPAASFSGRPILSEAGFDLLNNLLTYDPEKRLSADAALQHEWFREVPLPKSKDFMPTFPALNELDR
Outline: as §1
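Note: purified Escherichia coli-expressed rice kinase domain construct.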

SMILES | thermal shift delta Tm (LOC_OS01G57100-cb003) | thermal shift delta Tm (LOC_OS01G60330-cb001) | thermal shift delta Tm (LOC_OS01G60700-cb002) | thermal shift delta Tm (LOC_OS01G63280-cb003) | thermal shift delta Tm (LOC_OS01G67340-cb003) | thermal shift delta Tm (LOC_OS01G70970-cb002) | thermal shift delta Tm (LOC_OS02G07810-cb001) | thermal shift delta Tm (LOC_OS02G08530-cb003) | thermal shift delta Tm (LOC_OS02G14120-cb001) | thermal shift delta Tm (LOC_OS02G17970-cb001) | thermal shift delta Tm (LOC_OS02G45750-cb003) | thermal shift delta Tm (LOC_OS02G54510-cb004) | thermal shift delta Tm (LOC_OS03G04050-cb001) | thermal shift delta Tm (LOC_OS03G12390-cb001) | thermal shift delta Tm (LOC_OS03G27990-cb004) | thermal shift delta Tm (LOC_OS03G50450-cb001) | thermal shift delta Tm (LOC_OS03G50810-cb003) | thermal shift delta Tm (LOC_OS04G35114-cb001) | thermal shift delta Tm (LOC_OS04G38480-cb003) | thermal shift delta Tm (LOC_OS04G41100-cb001)
COc1cccc(-c2cc(=O)c3ccccc3o2)c1N | -0.23 °C | 0.99 °C | 0.39 °C | -0.2 °C | -0.8 °C | 0.32 °C | 0.94 °C | 0.37 °C | -0.3 °C | -0.31 °C | -0.15 °C | 0.15 °C | 0.23 °C | 0.21 °C | 0.01 °C | 0.16 °C | 0.04 °C | 0.26 °C | -0.06 °C | 0.2 °C
COc1cc(-c2cc(-c3ccc(N4CCNCC4)cc3)cnc2C)cc(OC)c1OC | -0.02 °C | 1.13 °C | 0.16 °C | -0.05 °C | 0.51 °C | 0.29 °C | 0.05 °C | 0.49 °C | 1.25 °C | 0.44 °C | 2.4 °C | 0.19 °C | 0.41 °C | -0.01 °C | 0.29 °C | 0.65 °C | 0.51 °C | 2.27 °C | 1.94 °C | 0.29 °C
Cc1cn(-c2cc(NC(=O)c3ccc(C)c(Nc4nccc(-c5cccnc5)n4)c3)cc(C(F)(F)F)c2)cn1 [Nilotinib (AMN-107)] | 0.85 °C | 1.29 °C | 0.99 °C | 0.49 °C | -0.08 °C | 0.3 °C | 0.5 °C | 0.55 °C | 0.37 °C | 0.01 °C | 0.19 °C | 0.17 °C | 0.37 °C | 0.05 °C | 0.02 °C | 0.23 °C | 0.16 °C | -0.37 °C | 0.3 °C | 0.57 °C
CCn1c(=O)c(-c2cc[nH]n2)cc2c(C)nc(N)nc21 | -0.09 °C | 0.91 °C | 0.72 °C | 0.14 °C | 0.34 °C | 0.36 °C | 0 °C | 0.79 °C | 0.62 °C | 0.52 °C | 0.15 °C | 0.22 °C | 0.35 °C | 0.21 °C | 0.09 °C | 0.05 °C | 0.28 °C | 0.94 °C | 0.82 °C | 0.15 °C
Nc1nccc(Oc2ccc(NC(=O)c3c[nH]cc(-c4ccc(F)cc4)c3=O)cc2F)c1Cl | 2.6 °C | 1.42 °C | 1.09 °C | 7.56 °C | 2.23 °C | 6.22 °C | 1.41 °C | 2.08 °C | 8.06 °C | 1.52 °C | 1.54 °C | 0.77 °C | 0.58 °C | 0.55 °C | 0.24 °C | 0.31 °C | 1.15 °C | 0.58 °C | 2.79 °C | 3.39 °C
CN1CCCN(C(=O)c2cccc(-c3ccc(/C=C4/C(=O)Nc5ccc(Cl)cc54)o3)c2)CC1 | 1.45 °C | 3.07 °C | 1.97 °C | 1.12 °C | 0.39 °C | 1.61 °C | 0.97 °C | 3.51 °C | 3.94 °C | 1.03 °C | 5.04 °C | 0.59 °C | 0.65 °C | 3.37 °C | 1.12 °C | 0.49 °C | 2.85 °C | 4.61 °C | 2.24 °C | 1.74 °C
c1ccc(-c2[nH]ncc2-c2ccnc3ccccc23)nc1 | 0.37 °C | -0.07 °C | 0.62 °C | -0.05 °C | 0.51 °C | -0.04 °C | 0.95 °C | 0.29 °C | 2.26 °C | 0.56 °C | 0.48 °C | 0.4 °C | 0.67 °C | 0.41 °C | 0.25 °C | 0.76 °C | 0.28 °C | 0.25 °C | 2.34 °C | 0.99 °C
COc1ccc(Oc2cc(NCCC(F)(F)F)c3ncc(-c4ccc(C(=O)NC5CC5)c(C)c4)n3n2)c(F)c1F | -1.23 °C | 1.27 °C | -0.2 °C | 0.82 °C | 1 °C | 0.18 °C | 1.17 °C | 0.66 °C | -0.01 °C | 1.28 °C | 0.77 °C | 0.01 °C | 0.48 °C | 0.31 °C | 0.55 °C | 0.46 °C | 1.7 °C | 1.1 °C | 1.64 °C | 0.4 °C
C[C@H](CN(C)C)Oc1nc(Nc2cc3cccc(Cl)c3cn2)cnc1C#N | 0.95 °C | 1.48 °C | 1.39 °C | 0.39 °C | 0.6 °C | 0.34 °C | 0.31 °C | 1.68 °C | 2.95 °C | 2.26 °C | 2.56 °C | 0.35 °C | 0.34 °C | 1.56 °C | 0.61 °C | 0.13 °C | 1.33 °C | 1.48 °C | 1.13 °C | 0.28 °C
COc1cc(N2CCC(N)CC2)ccc1Nc1ncc(Cl)c(-c2c[nH]c3ccccc23)n1 | 5.66 °C | 7.59 °C | 2.23 °C | 0.87 °C | 0.6 °C | 6.87 °C | 1.19 °C | 7.02 °C | 9.17 °C | 1.36 °C | 2.46 °C | 1.23 °C | 0.85 °C | 14.1 °C | 5.3 °C | 8.66 °C | 6.42 °C | 3.73 °C | 4.68 °C | 1.54 °C
C=CC(=O)Nc1cccc(Nc2nc(Nc3ccc(NC4CN(CCF)C4)cc3OC)ncc2C(F)(F)F)c1 | 0.4 °C | 0.07 °C | 0.83 °C | 0.2 °C | -0.31 °C | 0.87 °C | 0.93 °C | 3.91 °C | 1.12 °C | 0.41 °C | 0.83 °C | 0.67 °C | 0.56 °C | 8.48 °C | 0.5 °C | 0.39 °C | 1.26 °C | 0.98 °C | 0.06 °C | 0.29 °C
O=c1cc(N2CCOCC2)oc2c(-c3ccc4c(c3)OCCO4)csc12 | 0.23 °C | 0.29 °C | -0.31 °C | 0.2 °C | 0.35 °C | 0.12 °C | -0.78 °C | 0.62 °C | 1.45 °C | -0.32 °C | 0.67 °C | -0.08 °C | 0.24 °C | 0.53 °C | 0.46 °C | 0.44 °C | 0.8 °C | 1.85 °C | 1.22 °C | 0.17 °C
O=C(NC[C@H](O)CO)c1ccncc1Nc1ccc(I)cc1F | 0.55 °C | 0.48 °C | 0.44 °C | 0.1 °C | -0.19 °C | 0.16 °C | 0.72 °C | 0.65 °C | -0.42 °C | 0.32 °C | 0.45 °C | 0.09 °C | 0.21 °C | -0.04 °C | 0.19 °C | 0.42 °C | 0.09 °C | 0.79 °C | 0 °C | 0.62 °C
